From article PMC7862700, “An all-to-all approach to the identification of sequence-specific readers for epigenetic DNA modifications on cytosine”

Experiments:
Test in all cases: DAPPL (digital affinity profiling via proximity ligation, sequencing); 10 mM Tris-HCl pH 7.5, 50 mM NaCl, 1 mM DTT, 4% glycerol, room temperature, 30 min; GST-TFs on glutathione beads, 16-mer random dsDNA library, 0.1% formaldehyde crosslink after washing; high values mean tight binding
Settings in all cases: protein: recombinant; tags: N-terminal GST; dsDNA, one strand shown
FLI1 = biological target: T1, FLI1 (Homo sapiens, UniProt Q01543 1-452)
T1 sequence: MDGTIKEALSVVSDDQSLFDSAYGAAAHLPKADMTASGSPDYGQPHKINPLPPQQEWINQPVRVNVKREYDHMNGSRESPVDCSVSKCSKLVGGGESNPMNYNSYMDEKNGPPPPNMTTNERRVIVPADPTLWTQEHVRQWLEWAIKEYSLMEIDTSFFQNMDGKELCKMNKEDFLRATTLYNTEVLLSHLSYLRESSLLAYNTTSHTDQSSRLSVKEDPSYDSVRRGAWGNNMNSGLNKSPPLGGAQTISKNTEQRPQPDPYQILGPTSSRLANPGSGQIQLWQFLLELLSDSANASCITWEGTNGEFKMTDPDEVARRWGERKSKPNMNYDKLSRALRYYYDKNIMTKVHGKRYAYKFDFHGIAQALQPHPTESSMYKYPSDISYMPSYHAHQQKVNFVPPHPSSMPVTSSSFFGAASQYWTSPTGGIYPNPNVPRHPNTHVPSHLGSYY
In short: (§1)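 Human transcription factors carrying a GST fusion were produced in yeast, bound to glutathione beads, tagged with DNA barcodes and pooled together with a tag-only sample. Each pool was held with 200 nmole of a random double-stranded 16-mer DNA library in Tris/NaCl/DTT/glycerol buffer for 30 min at room temperature, then washed, crosslinked in 0.1% formaldehyde, proximity-ligated with BsaI/T4 ligase (1 h, 37 °C), PCR-amplified and sequenced on an Illumina NextSeq500. Binding signal is the read frequency of each hexamer for a given factor divided by its frequency in the tag-only sample.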

ELK1 = biological target: T2, ELK1 (Homo sapiens, UniProt P19419 1-428)
T2 sequence: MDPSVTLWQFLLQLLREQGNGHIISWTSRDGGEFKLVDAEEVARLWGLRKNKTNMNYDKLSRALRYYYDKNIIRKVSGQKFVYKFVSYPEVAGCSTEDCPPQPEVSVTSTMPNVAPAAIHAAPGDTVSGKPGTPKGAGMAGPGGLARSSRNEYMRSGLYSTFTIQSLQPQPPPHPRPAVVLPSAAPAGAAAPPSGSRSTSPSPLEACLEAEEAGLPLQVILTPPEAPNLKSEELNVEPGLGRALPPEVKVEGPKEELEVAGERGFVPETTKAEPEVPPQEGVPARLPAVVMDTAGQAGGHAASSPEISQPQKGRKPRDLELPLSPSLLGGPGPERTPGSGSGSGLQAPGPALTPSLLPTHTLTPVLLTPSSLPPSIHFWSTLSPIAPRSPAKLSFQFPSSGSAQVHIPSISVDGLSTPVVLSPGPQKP
In short: as §1

GABPA = biological target: T3, GABPA (Homo sapiens, UniProt Q06546 1-454)
T3 sequence: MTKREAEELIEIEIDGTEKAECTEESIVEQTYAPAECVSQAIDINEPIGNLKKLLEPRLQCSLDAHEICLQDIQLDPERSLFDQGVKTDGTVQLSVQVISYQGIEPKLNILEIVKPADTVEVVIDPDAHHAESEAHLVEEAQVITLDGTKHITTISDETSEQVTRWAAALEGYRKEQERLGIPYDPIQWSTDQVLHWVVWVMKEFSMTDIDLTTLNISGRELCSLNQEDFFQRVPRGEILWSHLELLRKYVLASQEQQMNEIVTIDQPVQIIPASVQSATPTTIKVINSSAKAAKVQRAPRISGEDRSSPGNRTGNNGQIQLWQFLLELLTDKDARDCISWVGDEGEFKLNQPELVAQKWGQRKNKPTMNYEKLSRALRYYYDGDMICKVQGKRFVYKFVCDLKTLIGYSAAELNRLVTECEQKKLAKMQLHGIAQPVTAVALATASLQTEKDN
In short: as §1

ERG = biological target: T4, ERG (Homo sapiens, UniProt P11308 1-479)
T4 sequence: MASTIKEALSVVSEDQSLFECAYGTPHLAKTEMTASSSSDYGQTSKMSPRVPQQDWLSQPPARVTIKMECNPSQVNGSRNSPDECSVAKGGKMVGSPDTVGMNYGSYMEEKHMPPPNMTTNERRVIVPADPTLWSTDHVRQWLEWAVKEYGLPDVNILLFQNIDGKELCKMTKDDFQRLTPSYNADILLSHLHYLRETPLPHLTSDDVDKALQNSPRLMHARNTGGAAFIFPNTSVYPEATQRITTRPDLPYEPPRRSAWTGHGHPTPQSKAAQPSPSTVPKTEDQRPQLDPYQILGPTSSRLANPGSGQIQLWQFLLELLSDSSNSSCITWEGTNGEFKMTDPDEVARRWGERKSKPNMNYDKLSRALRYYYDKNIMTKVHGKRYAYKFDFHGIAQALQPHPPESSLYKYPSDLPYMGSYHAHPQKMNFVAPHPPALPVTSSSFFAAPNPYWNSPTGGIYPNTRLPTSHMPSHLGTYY
In short: as §1

ELF1 = ELF1 (Homo sapiens, UniProt P32519 1-619)
In short: as §1

EHF = biological target: T5, EHF (Homo sapiens, UniProt Q9NZC4 1-300)
T5 sequence: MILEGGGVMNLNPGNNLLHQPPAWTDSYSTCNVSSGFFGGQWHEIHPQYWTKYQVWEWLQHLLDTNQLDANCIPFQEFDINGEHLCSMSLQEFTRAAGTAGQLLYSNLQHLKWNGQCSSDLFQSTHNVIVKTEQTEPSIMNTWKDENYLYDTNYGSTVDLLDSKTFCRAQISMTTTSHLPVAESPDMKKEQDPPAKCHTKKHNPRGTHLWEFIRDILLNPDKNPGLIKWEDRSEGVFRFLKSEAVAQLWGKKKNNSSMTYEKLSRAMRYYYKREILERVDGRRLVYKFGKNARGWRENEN
In short: as §1

SPI1 = SPI1 (Homo sapiens, UniProt P17947 1-270)
In short: as §1

SPIB = SPIB (Homo sapiens, UniProt Q01892 1-262)
In short: as §1

ELK3 = biological target: T6, ELK3 (Homo sapiens, UniProt P41970 1-407)
T6 sequence: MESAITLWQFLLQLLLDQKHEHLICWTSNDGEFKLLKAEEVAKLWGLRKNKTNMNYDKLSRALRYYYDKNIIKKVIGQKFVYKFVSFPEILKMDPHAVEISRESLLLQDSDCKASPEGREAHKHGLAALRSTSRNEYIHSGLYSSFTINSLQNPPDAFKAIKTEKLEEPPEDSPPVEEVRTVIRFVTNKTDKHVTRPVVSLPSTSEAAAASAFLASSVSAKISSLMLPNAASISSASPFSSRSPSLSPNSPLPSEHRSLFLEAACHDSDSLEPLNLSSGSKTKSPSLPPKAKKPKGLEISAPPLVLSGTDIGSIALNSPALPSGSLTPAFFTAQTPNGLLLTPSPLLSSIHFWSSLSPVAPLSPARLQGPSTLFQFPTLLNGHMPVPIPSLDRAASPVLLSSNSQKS
In short: as §1

ELF1, sequence (P32519 whole entry): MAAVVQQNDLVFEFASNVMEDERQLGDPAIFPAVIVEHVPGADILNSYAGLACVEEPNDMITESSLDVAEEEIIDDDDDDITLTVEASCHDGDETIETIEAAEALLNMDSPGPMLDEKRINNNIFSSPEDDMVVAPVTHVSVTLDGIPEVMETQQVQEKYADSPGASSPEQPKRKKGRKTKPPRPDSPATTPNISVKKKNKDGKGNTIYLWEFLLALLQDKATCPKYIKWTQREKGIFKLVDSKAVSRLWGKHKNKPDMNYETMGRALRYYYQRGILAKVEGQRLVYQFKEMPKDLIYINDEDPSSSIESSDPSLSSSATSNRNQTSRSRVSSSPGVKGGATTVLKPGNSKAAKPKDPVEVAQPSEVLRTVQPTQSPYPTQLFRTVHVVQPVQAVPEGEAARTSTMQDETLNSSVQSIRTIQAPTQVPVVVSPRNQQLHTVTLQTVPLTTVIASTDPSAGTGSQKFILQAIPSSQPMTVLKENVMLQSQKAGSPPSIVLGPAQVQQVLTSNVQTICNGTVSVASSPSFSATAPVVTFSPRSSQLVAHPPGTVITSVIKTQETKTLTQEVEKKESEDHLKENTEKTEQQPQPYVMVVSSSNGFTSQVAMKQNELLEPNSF
SPIB, sequence (Q01892 whole entry): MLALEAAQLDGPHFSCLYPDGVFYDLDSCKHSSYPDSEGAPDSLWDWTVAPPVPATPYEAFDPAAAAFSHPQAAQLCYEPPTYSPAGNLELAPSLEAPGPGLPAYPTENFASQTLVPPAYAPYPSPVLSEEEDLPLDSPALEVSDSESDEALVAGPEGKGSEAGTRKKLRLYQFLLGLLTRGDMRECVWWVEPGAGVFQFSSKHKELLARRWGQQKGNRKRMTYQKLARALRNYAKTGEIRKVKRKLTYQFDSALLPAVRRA

Sequence: ATCAAT
- binding signal (FLI1): 1.12 fold enrichment (6-mer frequency, TF over GST control)
- binding signal (ELK1): 1.01 fold enrichment (6-mer frequency, TF over GST control)
- binding signal (GABPA): 1.16 fold enrichment (6-mer frequency, TF over GST control)
- binding signal (ERG): 1.04 fold enrichment (6-mer frequency, TF over GST control)
- binding signal (ELF1): 1.15 fold enrichment (6-mer frequency, TF over GST control)
- binding signal (EHF): 1.02 fold enrichment (6-mer frequency, TF over GST control)
- binding signal (SPI1): 1.06 fold enrichment (6-mer frequency, TF over GST control)
- binding signal (SPIB): 1.07 fold enrichment (6-mer frequency, TF over GST control)
- binding signal (ELK3): 1.06 fold enrichment (6-mer frequency, TF over GST control)

Sequence: GAAATT
- binding signal (FLI1): 1.23 fold enrichment (6-mer frequency, TF over GST control)
- binding signal (ELK1): 1.15 fold enrichment (6-mer frequency, TF over GST control)
- binding signal (GABPA): 1.29 fold enrichment (6-mer frequency, TF over GST control)
- binding signal (ERG): 1.32 fold enrichment (6-mer frequency, TF over GST control)
- binding signal (ELF1): 1.23 fold enrichment (6-mer frequency, TF over GST control)
- binding signal (EHF): 1.36 fold enrichment (6-mer frequency, TF over GST control)
- binding signal (SPI1): 1.23 fold enrichment (6-mer frequency, TF over GST control)
- binding signal (SPIB): 1.3 fold enrichment (6-mer frequency, TF over GST control)
- binding signal (ELK3): 1.28 fold enrichment (6-mer frequency, TF over GST control)

Sequence: CTCAGA
- binding signal (FLI1): 1.07 fold enrichment (6-mer frequency, TF over GST control)
- binding signal (ELK1): 1.12 fold enrichment (6-mer frequency, TF over GST control)
- binding signal (GABPA): 1.13 fold enrichment (6-mer frequency, TF over GST control)
- binding signal (ERG): 1.1 fold enrichment (6-mer frequency, TF over GST control)
- binding signal (ELF1): 1.14 fold enrichment (6-mer frequency, TF over GST control)
- binding signal (EHF): 1.1 fold enrichment (6-mer frequency, TF over GST control)
- binding signal (SPI1): 1.04 fold enrichment (6-mer frequency, TF over GST control)
- binding signal (SPIB): 1.01 fold enrichment (6-mer frequency, TF over GST control)
- binding signal (ELK3): 1.02 fold enrichment (6-mer frequency, TF over GST control)

Sequence: TAATGG
- binding signal (FLI1): 1.26 fold enrichment (6-mer frequency, TF over GST control)
- binding signal (ELK1): 1.35 fold enrichment (6-mer frequency, TF over GST control)
- binding signal (GABPA): 1.24 fold enrichment (6-mer frequency, TF over GST control)
- binding signal (ERG): 1.22 fold enrichment (6-mer frequency, TF over GST control)
- binding signal (ELF1): 1.32 fold enrichment (6-mer frequency, TF over GST control)
- binding signal (EHF): 1.25 fold enrichment (6-mer frequency, TF over GST control)
- binding signal (SPI1): 1.28 fold enrichment (6-mer frequency, TF over GST control)
- binding signal (SPIB): 1.37 fold enrichment (6-mer frequency, TF over GST control)
- binding signal (ELK3): 1.31 fold enrichment (6-mer frequency, TF over GST control)

Sequence: CGACAC
- binding signal (FLI1): 1.18 fold enrichment (6-mer frequency, TF over GST control)
- binding signal (ELK1): 1.14 fold enrichment (6-mer frequency, TF over GST control)
- binding signal (GABPA): 1.16 fold enrichment (6-mer frequency, TF over GST control)
- binding signal (ERG): 1.23 fold enrichment (6-mer frequency, TF over GST control)
- binding signal (ELF1): 1.24 fold enrichment (6-mer frequency, TF over GST control)
- binding signal (EHF): 1.19 fold enrichment (6-mer frequency, TF over GST control)
- binding signal (SPI1): 1.2 fold enrichment (6-mer frequency, TF over GST control)
- binding signal (SPIB): 1.25 fold enrichment (6-mer frequency, TF over GST control)
- binding signal (ELK3): 1.14 fold enrichment (6-mer frequency, TF over GST control)

Sequence: GAACTT
- binding signal (FLI1): 1.68 fold enrichment (6-mer frequency, TF over GST control)
- binding signal (ELK1): 1.65 fold enrichment (6-mer frequency, TF over GST control)
- binding signal (GABPA): 1.62 fold enrichment (6-mer frequency, TF over GST control)
- binding signal (ERG): 1.58 fold enrichment (6-mer frequency, TF over GST control)
- binding signal (ELF1): 1.7 fold enrichment (6-mer frequency, TF over GST control)
- binding signal (EHF): 1.59 fold enrichment (6-mer frequency, TF over GST control)
- binding signal (SPI1): 1.74 fold enrichment (6-mer frequency, TF over GST control)
- binding signal (SPIB): 1.69 fold enrichment (6-mer frequency, TF over GST control)
- binding signal (ELK3): 1.7 fold enrichment (6-mer frequency, TF over GST control)

Sequence: ATGGGC
- binding signal (FLI1): 1.28 fold enrichment (6-mer frequency, TF over GST control)
- binding signal (ELK1): 1.29 fold enrichment (6-mer frequency, TF over GST control)
- binding signal (GABPA): 1.3 fold enrichment (6-mer frequency, TF over GST control)
- binding signal (ERG): 1.26 fold enrichment (6-mer frequency, TF over GST control)
- binding signal (ELF1): 1.27 fold enrichment (6-mer frequency, TF over GST control)
- binding signal (EHF): 1.32 fold enrichment (6-mer frequency, TF over GST control)
- binding signal (SPI1): 1.35 fold enrichment (6-mer frequency, TF over GST control)
- binding signal (SPIB): 1.3 fold enrichment (6-mer frequency, TF over GST control)
- binding signal (ELK3): 1.37 fold enrichment (6-mer frequency, TF over GST control)

Sequence: CTGTCA
- binding signal (FLI1): 1.21 fold enrichment (6-mer frequency, TF over GST control)
- binding signal (ELK1): 1.11 fold enrichment (6-mer frequency, TF over GST control)
- binding signal (GABPA): 1.2 fold enrichment (6-mer frequency, TF over GST control)
- binding signal (ERG): 1.14 fold enrichment (6-mer frequency, TF over GST control)
- binding signal (ELF1): 1.19 fold enrichment (6-mer frequency, TF over GST control)
- binding signal (EHF): 1.12 fold enrichment (6-mer frequency, TF over GST control)
- binding signal (SPI1): 1.1 fold enrichment (6-mer frequency, TF over GST control)
- binding signal (SPIB): 1.15 fold enrichment (6-mer frequency, TF over GST control)
- binding signal (ELK3): 1.08 fold enrichment (6-mer frequency, TF over GST control)
